Inhibition data for 27 compounds are collected here from PubChem BioAssay AID1259343 (VanderVen Lab, College of Veterinary Medicine, Cornell …, 2017).

SMILES strings stand for the structures. Among all 6,200 compounds or so, about 2,900 (47%) were called active. So high a share suggests a set chosen from earlier hits. The list shows a part of the results. Unmarked numbers belong to inactive results. Rule as the data show it: active = inhibition above about 50%; inactive = the rest.

In general, inhibition refers to the drop in the measured response relative to a control, in per cent.

This test can be described thus: Mycobacterium tuberculosis growth inhibition, primary screen (AID 1259343). The conditions noted are these: inhibition: at 10 µM, hits give high values; outcome: 10 uM.
Take `CN=c1scc(-c2ccco2)n1N=Cc1sccc1C`: the inhibition was 42.1%.

As for `N=c1oc2c([N+](=O)[O-])cc(Cl)cc2cc1-c1nc2ccccc2s1`, the inhibition was -34.4%.

As for `Clc1ccccc1-c1nc2c(NCCc3ccccc3)nccc2[nH]1`, the inhibition is 60.4% (active).

As to `Fc1ccccc1CC1CCN(Cc2nc(-c3cccs3)no2)CC1`, the inhibition is 83.9% (active).

For the compound `COc1ccc(Cl)c(NS(=O)(=O)c2cnc(Cl)n2C)c1`, the inhibition is 25.9%.

Turning to `NCCOCc1ccc(-c2cc3ccccc3o2)cc1`, the inhibition was 15.6%.

For the compound `CCSc1nnc(NC(=O)Cc2ccccc2Cl)s1`, the inhibition was 95.5% (active).

For the compound `O=C(Cc1csc(NC(=O)NC2CCCCC2)n1)Nc1ccc(Oc2ccccc2)cc1`, the inhibition was -2.63%.

In the case of `O=C(N/N=C(\CC(=O)c1cccs1)C(F)(F)F)c1cccc(Br)c1`, the inhibition is 103% (active).

Take `O=C(CCNc1ccc(Cc2ccncc2)cc1)c1ccc2c(c1)OCO2`: the inhibition was 84.6% (active).

In the case of `O=C(c1csc(COc2ccc(F)cc2F)n1)N1CCCC1`, the inhibition was -0.05%.

With `CCN=c1scc(-c2ccco2)n1N=Cc1ccc2c(c1)OCO2`, the inhibition is 23.9%.

`c1ccc(-c2cc(NC3CCCC3)nc3ccccc23)cc1`: the inhibition was 67.7% (active).

Turning to `O=C(Nc1cccc(-c2cccc(Cl)c2)c1)C1CCN(C(=O)c2cccnc2)CC1`, the inhibition entry is “inactive”.

For the compound `c1ccc(Cc2nnc(SCc3cccc4ccccc34)o2)cc1`, the inhibition was 4.35%.

Regarding `CC1CCc2nc(NC(=O)Cc3c(F)cccc3Cl)sc2C1` (configuration not stated), the inhibition was 59.4% (active).

For `COc1cccc(-c2coc3c(C)c4oc(=O)c(CCC(=O)O)c(C)c4cc23)c1`, the inhibition was 47%.

Regarding `COc1cccc(C=CC(=O)c2cccc(N3CCOCC3)c2)c1`, the inhibition is 44.4%.

For the compound `CCOC(=O)c1ccccc1Nc1nnc(C(C)(C)C)c(=O)[nH]1`, the inhibition is 32.2%.

For the compound `Cc1ccc(-n2nc3c(c2NC(=O)/C=C\c2ccccc2)CSC3)cc1`, the inhibition was 84% (active).

Regarding `O=[N+]([O-])C1=C(Nc2ccc(-c3ccccc3)cc2)CS(=O)(=O)C1`, the inhibition was 95.9% (active).

Turning to `Cc1cc(NC(=O)c2cccc(C(F)(F)F)c2)n(-c2nc3c(c(=O)[nH]2)CCC3)n1`, the inhibition was 100% (active).

Turning to `CCCc1ccc(NC(=O)c2cnc(C)cn2)cc1`, the inhibition was 100% (active).

Regarding `Cc1nc(COc2ccc(Oc3nccs3)cc2)oc1C`, the inhibition was 80% (active).

For `CSc1nnc(COc2ccccc2Cl)n1C1CC1`, the inhibition was 1.97%.

With `Cc1ccc2nc(-c3ccncc3)cc(-c3ccccc3)c2c1`, the inhibition is 53.7% (active).

As to `CC(C)c1ccc(CCNC(=O)CNc2ccc(C#N)c(Cl)c2)cc1`, the inhibition is 2.06%.
